About 3,100 (6.6%) of roughly 47,000 compounds were called active. No stated cut-off is given here; in the data, active means inhibition above about 30%; inactive means the rest. Only a selection was taken, and actives are over-represented in it overall.

Chain of Ubiquitin carboxyl-terminal hydrolase 17-like protein 5 (Homo sapiens) (A8MUK1 whole entry, looked up): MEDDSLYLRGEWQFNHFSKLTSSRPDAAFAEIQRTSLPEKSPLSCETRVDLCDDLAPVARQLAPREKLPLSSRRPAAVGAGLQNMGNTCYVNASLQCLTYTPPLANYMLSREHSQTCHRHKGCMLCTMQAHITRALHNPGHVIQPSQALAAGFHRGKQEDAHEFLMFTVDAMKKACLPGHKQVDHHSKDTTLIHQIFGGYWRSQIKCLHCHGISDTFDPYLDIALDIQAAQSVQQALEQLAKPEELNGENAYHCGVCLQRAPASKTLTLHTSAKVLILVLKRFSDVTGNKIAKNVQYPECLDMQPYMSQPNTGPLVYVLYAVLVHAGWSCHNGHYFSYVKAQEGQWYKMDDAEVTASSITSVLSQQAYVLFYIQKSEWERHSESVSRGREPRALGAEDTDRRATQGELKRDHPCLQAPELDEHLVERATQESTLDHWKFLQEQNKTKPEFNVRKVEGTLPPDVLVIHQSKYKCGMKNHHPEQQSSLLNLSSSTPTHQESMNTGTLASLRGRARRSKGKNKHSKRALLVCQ

The experiment concerns the target Ubiquitin carboxyl-terminal hydrolase 17-like protein 5 (Homo sapiens) (UniProt A8MUK1). The experiment is described as follows: blocks human USP17 ubiquitin-rhodamine cleavage (AID 1645855). The following applies: purified USP17, Ub-rhodamine cleavage fluorescence, 3 h; at 50 µM; stronger effect = higher value.
For `COc1cccc([C@@H]2C[C@]3(C)NC(=O)CCCC[C@@H]3N2C(=O)c2cnn(C)c2)c1`, the inhibition is -8.06% (inactive).
Next, `CCOc1ccccc1NC(=O)Nc1cc(-c2nc3ccccc3o2)ccc1OC`: 57.1% (active).
For the compound `CN1C[C@@H](NC(=O)c2ccc(F)cc2)C[C@H]1c1nc(-c2cccnc2)no1`, the inhibition was -2.42% (inactive).
Next, `Cc1cccc(C)c1NS(=O)(=O)c1ccc(N2CCCC2=O)cc1`: -8.71% (inactive); `CC1=C(C(=O)Nc2ccccc2)C(c2cccs2)n2ncnc2N1` (centres undefined): -10.9% (inactive).
Next, `COc1ccc(NS(=O)(=O)c2cc(NC(=O)/C=C/c3cccc(OC)c3)ccc2OC)cc1`: -3.35% (inactive).
Next, `O=C(COC(=O)c1ccc(F)c(S(=O)(=O)N2CCOCC2)c1)NCc1ccc2c(c1)OCO2`: 16.1% (inactive); `Fc1cccc(Nc2nc(-c3ccncc3)nc3c2CCC3)c1`: 48.8% (active); `COc1ccc(NC(=O)Cc2noc(-c3cccc(OC)c3)n2)cc1`: 35.7% (active).
For the compound `COc1ccc(S(=O)(=O)N(C(=O)c2ccccc2)c2ccc3oc4c(c3c2)CCCC4)cc1`, the inhibition is -2.79% (inactive).
For `Cc1ccc(Cc2nnc(C(=O)NC(C)c3ccccc3)o2)cc1` (centres undefined), the inhibition is 4.41% (inactive).
With `CC1=NS(=O)(=O)N(Cc2ccccc2)C=C1C(=O)Nc1cc(F)ccc1F`, the inhibition was -4.7% (inactive).
Next, `CCNC(=O)c1cccc(Nc2c(-c3ccc(Cl)cc3)nc3cnccn23)c1`: -21.3% (inactive).
In the case of `CC(=O)O[C@H]1CC[C@]2(C)[C@H]3Cc4c(cc(-c5cccnc5)oc4=O)O[C@]3(C)CC[C@H]2C1(C)C`, the inhibition is 1.11% (inactive).
Turning to `CCCN1CCN(c2ccc(C(=O)O)cc2NS(=O)(=O)c2cc(F)ccc2F)CC1`, the inhibition was 10.4% (inactive).
Next, `COc1ccccc1CC(=O)Nc1cc(S(=O)(=O)N2CCOCC2)ccc1N1CCN(C)CC1`: -26.7% (inactive); `C=C1CCC2[C@](C)(CCC[C@]2(C)C(=O)OC)[C@H]1CCc1ccoc1C[N+](C)(C)Cc1ccccc1` (some centres undefined): 31.1% (active); `O=C(COC(=O)CCc1nc2ccccc2c(=O)[nH]1)Nc1ccc(N2CCOCC2)cc1`: -1.46% (inactive).
`COc1ccc(OC)c(CNC(=O)c2nnc(C(=O)Nc3ccc(F)cc3)s2)c1`: the inhibition is 14.8% (inactive).
As to `Cc1nn(-c2ccccc2)c(C)c1S(=O)(=O)N1CCCCC1`, the inhibition was 3.01% (inactive).
In the case of `Cc1ccccc1N1C(=O)COc2ccc3ccccc3c2C1C(=O)NC1CCCC1` (centres undefined), the inhibition is -5.8% (inactive).
Next, `COC(=O)c1cccc(Oc2nc(OC)nc(OC)n2)c1`: -1.33% (inactive); `CCOC(=O)c1cc(C)nc2c1c(=O)n(Cc1nc(-c3ccccc3)oc1C)c(=O)n2C`: -6.3% (inactive).
Next, `COc1cccc(N2CCCN(C(=O)c3ccc4nc(C)[nH]c4c3)CC2)c1`: -10.9% (inactive); `Cc1ccc2sc(NC(=O)NC(=O)c3c(Cl)cccc3Cl)nc2c1`: 36.4% (active).
Consider `O=C(NCCc1ccc(F)cc1)c1ccc(S(=O)(=O)Nc2ccccc2F)cc1`, for which the inhibition is 13.4% (inactive).
As for `Cn1cnnc1SCC(=O)Nc1ccc(N2CCOCC2)c(Cl)c1`, the inhibition was -11.6% (inactive).
Next, `CSc1cccc(NC(=O)COc2ccc(C(=O)c3ccccc3)cc2)c1`: 12.9% (inactive).
Next, `COc1ccc(CCNC(=O)c2ccccc2OCc2ccc(F)cc2)cc1`: 16.7% (inactive).
On to `Cn1nc(C(=O)Nc2ccc(F)cc2)c(=O)c2ccccc21`, for which the inhibition was 32.8% (active).
As for `O=C(O)c1cc(S(=O)(=O)NC2CCCc3ccccc32)ccc1O` (centres undefined), the inhibition is -9.75% (inactive).
Next, `CCN1CCN(C(=O)c2cccn2Cc2noc(-c3ccc(C)cc3)n2)CC1`: -1.85% (inactive); `CCOc1ccc2[nH]c3c(=O)n(Cc4cccnc4)cnc3c2c1`: 25.4% (inactive); `CCS(=O)(=O)c1cccc(C(=O)Nc2c(C(N)=O)oc3ccccc23)c1`: 41.9% (active).
For `CN(C)C(CNC(=O)c1ccccc1Br)Cc1ccccc1` (centres undefined), the inhibition is 14.4% (inactive).
Regarding `CC(C)(C)C(=O)Cn1c(=O)n(Cc2ccco2)c(=O)c2ccccc21`, the inhibition was -6.03% (inactive).
As for `O=C(CN1CCC(Nc2nc3c(c(=O)[nH]2)CCCC3)CC1)Nc1ccccc1[N+](=O)[O-]`, the inhibition is 14% (inactive).
`COc1cccc(NC(=O)C2Cc3ccccc3N2C(=O)c2ccccc2)c1` (centres undefined): the inhibition was 57.8% (active).
For the compound `Cc1ccc(Nc2nc(C(=O)NCCN3CCCCC3C)cc3occc23)cc1Cl` (centres undefined), the inhibition is -11.2% (inactive).
As to `CCCC(=O)N1CCC(c2cc(=O)[nH]c(-c3ccccn3)n2)C1` (centres undefined), the inhibition is -51.9% (inactive).
Next, `COc1ccccc1Cn1cnc2c([nH]c3cc(OC)c(OC)cc32)c1=O`: 58% (active); `COc1ccc(NC(=O)c2ccnc(Nc3ccc(OC)cc3)c2)cc1`: 68.7% (active).
Next, `O=C(O)c1c2c(nc3ccccc13)/C(=C/c1ccc(F)cc1)CCC2`: 4.5% (inactive); `CC(=O)N1CC2(CCN(C(=O)c3ccncc3)CC2)Nc2ccccc21`: -3.13% (inactive); `Cc1ccccc1Nc1nc(N)nc(CN2CCCC2c2cccn2C)n1` (centres undefined): -130% (inactive).
On to `CN1CCCCC[C@@H]2[C@@H]1C[C@@H](Cc1ccccc1)N2C(=O)c1cc(C2CC2)[nH]n1`, for which the inhibition is 14.4% (inactive).
Next, `COc1cccc(CNC(=O)c2ccc(-c3cncnc3)nc2)c1`: -9.04% (inactive); `O=C(c1ccc(OC2CCN(C(=O)C3CCC3)CC2)nc1)N1CCOCC1`: -14.4% (inactive); `O=C(Nc1cccc2ccccc12)N1CCN(Cc2ccc3c(c2)OCO3)CC1`: 41% (active).
Next, `CCc1nc2ccc(C(=O)Nc3nc(-c4ccc5c(c4)CCN5C(=O)c4ccccc4C)c(C)s3)cc2nc1CC`: -14.3% (inactive); `COc1ccc(CN(C)c2ccc(S(=O)(=O)Nc3ccccn3)cn2)cc1`: 6.32% (inactive).
On to `Cc1c(-c2nn3c(-c4ccco4)nnc3s2)cccc1[N+](=O)[O-]`, for which the inhibition was 67.4% (active).
Next, `C#CCOc1ccc(CN2CCc3nc(-c4cccnc4)[nH]c(=O)c3C2)cc1OC`: -0.00604% (inactive); `Cc1ccc(N(C)C(=O)CCn2cnc3ccccc3c2=O)cc1`: -3.3% (inactive).
For `CCOc1ccc(C(=O)C[n+]2cc(-c3ccccc3)n3c2CCC3)cc1`, the inhibition was 3.07% (inactive).
Next, `O=S1(=O)c2ccccc2O[C@H]2CCN(c3ncccn3)CC[C@@H]2N1Cc1cccnc1`: -37.6% (inactive); `O=C(Cc1ccc(Cl)cc1)NCC(=O)Nc1nc2ccccc2[nH]1`: 53.7% (active).
In the case of `CCOc1nc2cccnc2n(CC(=O)Nc2ccc(F)cc2F)c1=O`, the inhibition is -5.53% (inactive).
Regarding `COc1ccc(C)cc1NC(=O)Cn1c(=O)nc(N(C)c2ccccc2)c2ccccc21`, the inhibition is 14.1% (inactive).
Next, `O=C(c1cnn(-c2ccc(Cl)cc2)n1)c1cccs1`: 29.5% (inactive); `Cc1cccc(NC(=O)C2CN(S(C)(=O)=O)c3ccccc3O2)c1C` (centres undefined): -4.9% (inactive).
Consider `CN(C)CCO[C@H]1CN(C(=O)c2cccnc2)[C@@H]2CCCO[C@H]12`, for which the inhibition was -13.9% (inactive).
On to `CCN1CCN(S(=O)(=O)c2ccc3c(c2)CC(C)N3C(=O)C2CC2)CC1` (centres undefined), for which the inhibition is 2.74% (inactive).
For `CC(=O)N1CCN(c2cc(N3CCCCC3)nc(C)n2)CC1`, the inhibition is -36.6% (inactive).
Next, `O=C(C1CCN(S(=O)(=O)c2ccc(Cl)cc2)CC1)N1CC[C@@]2(O)CCCC[C@H]2C1`: -1.48% (inactive); `Cc1nnc2c(NC(=O)Cc3cccc(C(F)(F)F)c3)cccn12`: -9.8% (inactive).
Next, `COc1ccc(N(Cc2cc(=O)[nH]c3ccccc23)C(=O)c2ccc(Cl)cc2)cc1`: 39.6% (active); `COc1ccc(Cn2cc(-c3nc(C4CC4)no3)ccc2=O)cc1F`: -5.47% (inactive).
Next, `CCOc1ccccc1CNC(=O)CCn1c(-c2ccc(F)cc2)cc(C(C)=O)c1C`: -2.37% (inactive); `Cc1cccc(N2CCN(C(=O)C3CCCN(S(=O)(=O)N4CCC5(CC4)OCCO5)C3)CC2)c1C` (centres undefined): 9.89% (inactive).
With `O=C(c1ccco1)[C@@H]1[C@@H]2C(=O)N(c3cccc([N+](=O)[O-])c3)C(=O)[C@@H]2C2c3ccccc3C=CN21` (some centres undefined), the inhibition was -7.36% (inactive).
Next, `CC(NC(=O)c1csc(C(=O)NC2CC2)n1)c1ccc(F)cc1` (centres undefined): 7.32% (inactive); `Cc1nc(SCC(=O)Nc2cc(Cl)cc(Cl)c2)c2oc3ccccc3c2n1`: -0.843% (inactive); `CC(=O)N1CC(C)Oc2cc(S(=O)(=O)Nc3ccc(C)cc3C)ccc21` (centres undefined): 6.48% (inactive).
Next, `O=C(Cc1ccc(Cl)cc1)N1CCC2(CN(Cc3ccc(O)cc3)C2)C1`: -0.288% (inactive).
Turning to `COc1cc(OC)cc(C(=O)Nc2ccc(S(=O)(=O)Nc3cc(C)on3)cc2)c1`, the inhibition is 3.28% (inactive).
Consider `Cn1cc(CCNC(=O)c2cc3ccccc3[nH]2)c2cccnc21`, for which the inhibition was -17.1% (inactive).
With `O=C(NCC1CC1)c1ccc2c(c1)nc1n2CCN(Cc2ccccn2)C1=O`, the inhibition was -18.5% (inactive).
Next, `C=C(NC(=O)/C(C)=C/C=C\CCCCCC(C)C)C(=O)N/C(=C/OC)C(=O)OC`: -61.8% (inactive); `CC(=O)Nc1ccc(S(=O)(=O)NCc2ccc(C(=O)NCc3ccc(C)cc3)cc2)cc1`: 52.9% (active); `CC1CCc2c(sc(NC(=O)c3cc(-c4ccccc4)nc4ccccc34)c2C(N)=O)C1` (centres undefined): 4.55% (inactive).
`Cc1ccc(Cn2cc(-c3noc(-c4ccc[nH]4)n3)nn2)cc1`: the inhibition is 0.022% (inactive).
Next, `CN1CCN(c2nc3c(s2)CN(C(=O)c2ccccc2)CC3)CC1`: -15.2% (inactive); `N#Cc1ccc(OCC(=O)Nc2ccccc2N2CCCCC2)cc1`: 8.45% (inactive); `CC1CCN(S(=O)(=O)N2CCCC(C(=O)Nc3ccccc3Cl)C2)CC1` (centres undefined): 1.17% (inactive).
Next, `COc1cc(CNc2nn[nH]n2)ccc1OCc1ccc(C)cc1`: 5.1% (inactive).
Next, `CNc1cnc(CC2CCCN(C(=O)c3scnc3C)CC2)cn1` (centres undefined): -9.92% (inactive); `CN1CC(=O)N(C2CCCNC2)Cc2c(NC3CCc4ccccc43)ncnc21` (centres undefined): 50.3% (active); `Cc1nc(NCc2ccco2)nc2c1COCC21CCN(C(=O)C(C)(C)C)C1` (centres undefined): -22.1% (inactive).
Regarding `COc1ccc(-c2noc(-c3cc4c(COC(C)=O)cnc(C)c4oc3=O)n2)cc1`, the inhibition is -158% (inactive).
Next, `Cc1cccc(-c2nnc(-c3cccc(S(=O)(=O)N4CCCC4)c3)o2)c1`: 6.44% (inactive); `Cc1ccc(CNC(=O)CCCn2c(=O)c3sccc3n(CC(=O)OCc3ccccc3)c2=O)cc1`: 47.4% (active); `CCc1ccc(-n2c(=O)c3ccccc3n(CC(=O)NCCC3=CCCCC3)c2=O)cc1`: 64.3% (active).
Next, `CCOC(=O)c1cnc2c(C(F)(F)F)cccc2c1Sc1ccc(C)cc1C`: 3.52% (inactive).

The values are drawn from PubChem BioAssay AID1645855 (Buhrlage Lab, Dana-Farber Cancer Institute and Novartis …, 2021).
